Records with an inconclusive call do not appear. Active and inactive are the calls of the source. Unless noted, calls come from the whole dose curve.
Experiments:
[1] = qHTS for Inhibitors of the Functional Ribonucleoprotein Complex (vRNP) of Lassa (LASV) Arenavirus: LASV Primary Screen - GLuc reporter signal (AID 1347082; calls by dose curve; tested in HEK293 reporter line; note: nearly all actives have a fitted effect of over 60% in size); settings: LASV minigenome vRNP, Gaussia luciferase reporter; series mostly up to 57.5 µM
[2] = qHTS for Inhibitors of the Functional Ribonucleoprotein Complex (vRNP) of Lassa (LASV) Arenavirus: Viability assay - alamar blue signal for LASV Primary Screen (AID 1347083; calls by dose curve; tested in HEK293 reporter line; note: nearly all actives have a fitted effect of over 80% in size); settings: cell viability, alamar blue fluorescence (LASV minigenome counter-screen); series mostly up to 57.5 µM
[3] = qHTS for Inhibitors of the Functional Ribonucleoprotein Complex (vRNP) of Lymphocytic Choriomeningitis Arenaviruses (LCMV): Viability assay - alamar blue signal for LCMV Primary Screen (AID 1347085; calls by dose curve; tested in HEK293 reporter line; note: nearly all actives have a fitted effect of over 80% in size); settings: alamar blue viability counter-screen, LCMV vRNP screen cells; series mostly up to 57.5 µM
[4] = biological target: Nucleoprotein (Lymphocytic choriomeningitis virus (strain Armstrong)) (UniProt P09992); assay: qHTS for Inhibitors of the Functional Ribonucleoprotein Complex (vRNP) of Lymphocytic Choriomeningitis Arenaviruses (LCMV): LCMV Primary Screen - GLuc reporter signal (AID 1347086); settings: LCMV minigenome vRNP cell assay, Gaussia luciferase reporter; series mostly up to 57.5 µM; note: nearly all actives have a fitted effect of over 70% in size

Measured: Potency

Sequence of Nucleoprotein (Lymphocytic choriomeningitis virus (strain Armstrong)) (P09992 whole entry, looked up): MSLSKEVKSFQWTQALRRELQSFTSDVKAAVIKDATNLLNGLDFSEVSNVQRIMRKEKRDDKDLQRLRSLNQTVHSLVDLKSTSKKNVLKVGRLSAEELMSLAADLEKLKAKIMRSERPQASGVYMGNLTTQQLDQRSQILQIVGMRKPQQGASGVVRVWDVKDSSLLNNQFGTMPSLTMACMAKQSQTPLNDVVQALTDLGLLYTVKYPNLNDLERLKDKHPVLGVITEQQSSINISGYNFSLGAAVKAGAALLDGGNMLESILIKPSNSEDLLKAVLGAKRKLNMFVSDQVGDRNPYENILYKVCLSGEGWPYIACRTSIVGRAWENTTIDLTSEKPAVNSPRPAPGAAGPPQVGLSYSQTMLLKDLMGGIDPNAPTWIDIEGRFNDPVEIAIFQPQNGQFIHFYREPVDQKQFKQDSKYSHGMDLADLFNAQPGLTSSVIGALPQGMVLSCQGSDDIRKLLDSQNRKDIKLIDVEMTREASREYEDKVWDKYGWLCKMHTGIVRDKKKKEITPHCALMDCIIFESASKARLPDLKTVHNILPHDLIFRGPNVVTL

C[N+]1(CC2COC(c3ccccc3)(C3CCCCC3)O2)CCCCC1 (stereo not given)
inactive: all assays above

CCOC(=O)c1cc(=O)c2c(OCC(COc3cccc4oc(C(=O)OCC)cc(=O)c34)OC(=O)[C@@H](N)CCCCN)cccc2o1
inactive: all assays above

CCCCN=C(N)N=C(N)N
inactive: all assays above

C=CC[N+]1([C@H]2C[C@H]3[C@@H]4CC[C@H]5C[C@H](OC(C)=O)[C@@H](N6CCCCC6)C[C@]5(C)[C@H]4CC[C@]3(C)[C@H]2OC(=O)CC)CCCCC1
inactive: all assays above

CC1=C(C)C(=O)C(C(CCCCCC(=O)O)c2ccccc2)=C(C)C1=O (stereo not given)
inactive: all assays above

CC(=O)c1ccc2c(c1)N(CCCN(C)C)c1ccccc1S2
inactive: all assays above

O=C(CCCN1CCC(O)(c2ccc(Br)cc2)CC1)c1ccc(F)cc1
inactive: all assays above

CCOc1ccccc1O[C@H](c1ccccc1)[C@H]1CNCCO1
inactive: all assays above

O=C(NCCc1c[nH]c2ccccc12)c1cccnc1
inactive: all assays above

Nc1c2c(nc3ccccc13)CCCC2
inactive: all assays above

C[C@H]1NCc2cc(-c3ccc4c(=O)c(C(=O)O)cn(C5CC5)c4c3OC(F)F)ccc21
inactive: all assays above

NCCc1ccc(O)c(O)c1
inactive: all assays above

O=c1[nH]cnc2c1ncn2[C@@H]1O[C@H](CO)[C@@H](O)[C@H]1O
inactive: all assays above

CN1CCC(N(Cc2cccs2)c2ccccc2)CC1
inactive: all assays above

COc1cccc(CCc2ccccc2OCC(CN(C)C)OC(=O)CCC(=O)O)c1 (stereo not given)
inactive: all assays above
